# Experimental data: PubChem BioAssay AID1159580 (chemical genetic matrix, 2015)
# “And” between values parts separate entries of the source, which are not always exact repeats. Equal entries are not always repeated. The campaign covered roughly 5,500 compounds. About 2,000 (36%) were called active. Inconclusive results (about 18%) are left out. No stated cut-off is given here; in the data, active means normalized growth mostly below about 0.91 (no sharp cut-off); inconclusive means no clear call, values can overlap the other calls; inactive means mostly above about 0.92. Some of the results follow. More than one record can exist for a structure, and the calls need not agree.
# Assay: chemical genetic growth profiling, strain panel (AID 1159580);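 further: tested at 20 µM; growth read once vehicle control cultures reached saturation at 30 °C; 1 = growth at the plate median or of vehicle wells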
# Conditions: S. cerevisiae deletion strains, growth OD
smiles,measurement,setting,value
O=c1c(O)c(-c2ccc(O)c(O)c2)oc2cc(O)cc(O)c12,normalized growth,"locus YAL013W, strain DEP1, stronger effect = lower value",0.973 (inactive) and 0.979 (inactive)
same,normalized growth,"locus YAL021C, strain ccr4, stronger effect = lower value",0.659 (active)
same,normalized growth,"locus YAL026C, strain drs2, stronger effect = lower value",0.782 (active)
same,normalized growth,"locus YAL030W, strain snc1, stronger effect = lower value",0.94 (inactive)
same,normalized growth,"locus YAL040C, strain CLN3, stronger effect = lower value",1.07 (inactive)
same,normalized growth,"locus YBL061C, strain skt5, stronger effect = lower value",0.832 (active)
same,normalized growth,"locus YBR009C, strain hhf1, stronger effect = lower value",0.919 (inactive)
same,normalized growth,"locus YBR021W, strain FUR4, stronger effect = lower value",0.992 (inactive)
same,normalized growth,"locus YBR023C, strain chs3, stronger effect = lower value",0.778 (active)
same,normalized growth,"locus YBR171W, strain sec66, stronger effect = lower value",0.997 (inactive)
same,normalized growth,"locus YBR229C, strain ROT2, stronger effect = lower value",0.993 (inactive)
same,normalized growth,"locus YBR231C, strain swc5, stronger effect = lower value",0.767 (active)
same,normalized growth,"locus YBR279W, strain paf1, stronger effect = lower value",0.848 (active)
same,normalized growth,"locus YCL011C, strain gbp2, stronger effect = lower value",0.847 (active)
same,normalized growth,"locus YCL016C, strain dcc1, stronger effect = lower value",0.877 (active)
same,normalized growth,"locus YCL029C, strain bik1, stronger effect = lower value",0.982 (inactive)
same,normalized growth,"locus YCL061C, strain MRC1 (second series), stronger effect = lower value",0.996 (inactive)
same,normalized growth,"locus YCL069W, strain vba3, stronger effect = lower value",0.92 (active)
same,normalized growth,"locus YCR088W, strain abp1, stronger effect = lower value",0.993 (inactive)
same,normalized growth,"locus YDL005C, strain med2, stronger effect = lower value",0.992 (inactive)
same,normalized growth,"locus YDL035C, strain GPR1, stronger effect = lower value",0.906 (inactive)
same,normalized growth,"locus YDL040C, strain nat1, stronger effect = lower value",0.974 (inactive)
same,normalized growth,"locus YDL074C, strain BRE1, stronger effect = lower value",0.848 (inactive)
same,normalized growth,"locus YDL101C, strain DUN1, stronger effect = lower value",0.98 (inactive)
same,normalized growth,"locus YDL134C, strain PPH21, stronger effect = lower value",0.932 (inactive)
same,normalized growth,"locus YDL185W, strain tfp1, stronger effect = lower value",1.01 (inactive)
same,normalized growth,"locus YDL192W, strain arf1, stronger effect = lower value",0.958 (inactive)
same,normalized growth,"locus YDR001C, strain nth1, stronger effect = lower value",0.988 (inactive)
same,normalized growth,"locus YDR069C, strain doa4, stronger effect = lower value",0.728 (active)
same,normalized growth,"locus YDR101C, strain arx1, stronger effect = lower value",1.02 (inactive)
same,normalized growth,"locus YDR137W, strain rgp1, stronger effect = lower value",0.897 (inactive)
same,normalized growth,"locus YDR150W, strain NUM1, stronger effect = lower value",0.978 (inactive)
same,normalized growth,"locus YDR159W, strain sac3, stronger effect = lower value",0.974 (inactive)
same,normalized growth,"locus YDR162C, strain NBP2, stronger effect = lower value",0.908 (inactive)
same,normalized growth,"locus YDR195W, strain ref2",1.04 (inactive)
same,normalized growth,"locus YDR297W, strain sur2, stronger effect = lower value",0.899 (active)
same,normalized growth,"locus YDR318W, strain mcm21, stronger effect = lower value",0.967 (inactive)
same,normalized growth,"locus YDR334W, strain swr1, stronger effect = lower value",0.855 (active)
same,normalized growth,"locus YDR335W, strain msn5, stronger effect = lower value",0.828 (active)
same,normalized growth,"locus YDR363W, strain ESC2, stronger effect = lower value",1.01 (inactive)
same,normalized growth,"locus YDR388W, stronger effect = lower value",0.943 (inactive)
same,normalized growth,"locus YDR392W, strain spt3, stronger effect = lower value",0.781 (inactive)
same,normalized growth,"locus YDR502C, strain sam2, stronger effect = lower value",0.955 (inactive)
same,normalized growth,"locus YEL003W, strain gim4, stronger effect = lower value",0.879 (active)
same,normalized growth,"locus YEL037C, strain rad23, stronger effect = lower value",0.885 (active)
same,normalized growth,"locus YEL061C, strain CIN8 (second series), stronger effect = lower value",0.963 (inactive)
same,normalized growth,"locus YEL061C, strain CIN8, stronger effect = lower value",0.946 (inactive)
same,normalized growth,"locus YER002W, strain NOP16, stronger effect = lower value",1 (inactive)
same,normalized growth,"locus YER015W, strain faa2, stronger effect = lower value",0.817 (active)
same,normalized growth,"locus YER016W, strain bim1, stronger effect = lower value",0.911 (active)
same,normalized growth,"locus YER110C, stronger effect = lower value",1.04 (inactive)
same,normalized growth,"locus YER111C, strain swi4, stronger effect = lower value",0.895 (active)
same,normalized growth,"locus YER155C, strain BEM2 (second series), stronger effect = lower value",0.899 (inactive)
same,normalized growth,"locus YER155C, strain BEM2, stronger effect = lower value",1.02 (inactive)
same,normalized growth,"locus YER167W, strain BCK2, stronger effect = lower value",0.976 (inactive)
same,normalized growth,"locus YFR010W, strain ubp6, stronger effect = lower value",0.9 (active)
same,normalized growth,"locus YGL078C, strain dbp3, stronger effect = lower value",0.999 (inactive)
same,normalized growth,"locus YGL086W, strain mad1, stronger effect = lower value",0.915 (active)
same,normalized growth,"locus YGL167C, strain pmr1, stronger effect = lower value",0.977 (inactive)
same,normalized growth,"locus YGL173C, strain kem1, stronger effect = lower value",0.826 (active)
same,normalized growth,"locus YGL227W, strain vid30, stronger effect = lower value",1 (inactive)
same,normalized growth,"locus YGL240W, strain doc1, stronger effect = lower value",0.997 (inactive)
same,normalized growth,"locus YGL248W, strain PDE1, stronger effect = lower value",0.928 (inactive)
same,normalized growth,"locus YGL253W, strain hxk2, stronger effect = lower value",0.83 (active)
same,normalized growth,"locus YGR078C, strain PAC10, stronger effect = lower value",0.887 (inactive) and 0.991 (inactive)
same,normalized growth,"locus YGR135W, strain pre9, stronger effect = lower value",0.91 (inactive)
same,normalized growth,"locus YGR229C, strain SMI1, stronger effect = lower value",0.542 (active) and 0.965 (inactive)
same,normalized growth,"locus YGR252W, strain gcn5, stronger effect = lower value",0.804 (inactive)
same,normalized growth,"locus YHR013C, strain ard1, stronger effect = lower value",0.796 (active)
same,normalized growth,"locus YHR027C, strain rpn1, stronger effect = lower value",0.807 (active)
same,normalized growth,"locus YHR030C, strain SLT2, stronger effect = lower value",0.951 (inactive) and 0.997 (inactive)
same,normalized growth,"locus YHR079C, strain IRE1 (second series), stronger effect = lower value",1.02 (inactive)
same,normalized growth,"locus YHR079C, strain IRE1, stronger effect = lower value",0.981 (inactive)
same,normalized growth,"locus YHR094C, strain hxt1, stronger effect = lower value",1.04 (inactive)
same,normalized growth,"locus YHR129C, strain ARP1, stronger effect = lower value",0.926 (inactive)
same,normalized growth,"locus YHR142W, strain chs7, stronger effect = lower value",0.735 (active)
same,normalized growth,"locus YHR200W, strain rpn10, stronger effect = lower value",0.941 (inactive)
same,normalized growth,"locus YIL066C, strain RNR3, stronger effect = lower value",0.882 (inactive)
same,normalized growth,"locus YIL073C, strain SPO22, stronger effect = lower value",0.854 (inactive)
same,normalized growth,"locus YIL125W, strain kgd1, stronger effect = lower value",1 (inactive)
same,normalized growth,"locus YIR030C, strain dcg1, stronger effect = lower value",1.03 (inactive)
same,normalized growth,"locus YJL092W, strain hpr5, stronger effect = lower value",0.955 (inactive)
same,normalized growth,"locus YJL095W, strain BCK1 (second series), stronger effect = lower value",0.858 (active)
same,normalized growth,"locus YJL095W, strain BCK1, stronger effect = lower value",0.773 (active) and 0.993 (inactive)
same,normalized growth,"locus YJL115W, strain asf1, stronger effect = lower value",0.962 (inactive)
same,normalized growth,"locus YJL129C, strain trk1, stronger effect = lower value",0.913 (inactive)
same,normalized growth,"locus YJL134W, strain LCB3, stronger effect = lower value",0.988 (inactive)
same,normalized growth,"locus YJL154C, strain vps35, stronger effect = lower value",0.985 (inactive)
same,normalized growth,"locus YJL164C, strain tpk1, stronger effect = lower value",0.868 (active)
same,normalized growth,"locus YJL166W, strain qcr8, stronger effect = lower value",0.913 (inactive)
same,normalized growth,"locus YJL168C, strain set2, stronger effect = lower value",1.02 (inactive)
same,normalized growth,"locus YJL187C, strain SWE1 (second series), stronger effect = lower value",0.895 (inactive)
same,normalized growth,"locus YJR043C, strain POL32, stronger effect = lower value",0.905 (inactive)
same,normalized growth,"locus YJR066W, strain TOR1, stronger effect = lower value",0.931 (inactive)
same,normalized growth,"locus YJR075W, strain HOC1, stronger effect = lower value",0.982 (inactive) and 0.99 (inactive)
